A collection of fitness landscapes (doi:10.1016/j.celrep.2020.107928)
Whole data set: some 81,000 sequences, median “one-hybrid fitness for binding parS DNA” near -0.17, cut for the highest 2% near 0.51. This is one part of a sample in which the highest values are shown more often than they occur.

B1: Caulobacter ParB omega fusion; a variant is named by its letters at X, in order, B8GW30 (parent)
chain: MESVVVGEPGMSEGRRGLGRGLSALLGEVDAAPAQAPGEQLGGSREAPIEILQRNPDQPRRTFREEDLEDLSNSIREKGVLQPILVRPSPDTAGEYQIVAGERAWRAAQRAGLKTVPIMVRELDDLAVLEIGIIENVQRADLNVLEEALSYKVLMEKFERTQENIAQTIGKSXSHVANXMRLLXLPDEVQSYLVSGELTAXHARAIAAAADPVALAKQIIEGGLSVRETEALARKAPNLSAGKSKGGRPPRVKDTDTQALESDLSSVLGLDVSIDHRGSTGTLTITYATLEQLDDLCNRLTRGI

Variants of: B1
Assay: one-hybrid fitness for binding parS DNA (scaled: cognate 1, non-cognate 0); higher = stronger binding
Conditions: with parS DNA site
Procedure, shortened: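 Fitness is the rescaled log change in variant-to-wild-type read ratio, measured by Illumina sequencing of plasmids before and after bacterial one-hybrid selection. The scale puts cognate at 1 and non-cognate at 0. Selection of Caulobacter ParB libraries, four specificity codons randomised, took place in E. coli USO with a HIS3 reporter, site 19 bp from the promoter, over 48 hours at 37°C on M9-minus-histidine with 0.1 mM IPTG and 5 mM 3-AT.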

Variant	one-hybrid fitness for binding parS DNA
HVTI	≤ 0.2
GLLA	≤ 0.2
RINP	≤ 0.2
RIDR	≤ 0.2
RIYD	≤ 0.2
RISQ	≤ 0.2
RIYP	0.203
RISF	0.21
RIYT	0.926
RIDT	0.725
RINT	0.914
RIST	0.929
RIDF	0.257
RINN	0.469
NRPF	≤ 0.2
CRDC	≤ 0.2
QFLC	≤ 0.2
PTYG	≤ 0.2
RARL	≤ 0.2
GSHT	≤ 0.2
MNLG	≤ 0.2
RIRR	≤ 0.2
RIRT	0.848
RIRK	≤ 0.2
WPQC	0.245
SGVD	≤ 0.2

Variant	one-hybrid fitness for binding parS DNA
RIAD	0.212
RIAN	0.432
RIFD	≤ 0.2
RIAS	1.04
RIFS	0.995
RIFP	0.206
VTEW	≤ 0.2
YCGR	≤ 0.2
AFAS	≤ 0.2
ARMN	≤ 0.2
VELC	≤ 0.2
RNDC	0.617
RNNM	0.28
RNNC	0.869
RNNK	≤ 0.2
RNDY	0.256
RNDD	≤ 0.2
DFSG	≤ 0.2
NFSG	≤ 0.2
RMSR	≤ 0.2
RKSK	≤ 0.2
RKSY	0.366
RMSG	1.02
RLSG	1.01
RFSG	0.97
RLSQ	≤ 0.2

Variant	one-hybrid fitness for binding parS DNA
RLSF	0.246
RKSG	0.928
RMSK	≤ 0.2
NHHN	≤ 0.2
WADR	≤ 0.2
REQN	≤ 0.2
AVAR	≤ 0.2
GWDC	≤ 0.2
RDVW	≤ 0.2
SSNE	≤ 0.2
RTSQ	≤ 0.2
RDSG	≤ 0.2
RISG	1.01
RSSK	≤ 0.2
RISK	≤ 0.2
RTSY	0.489
RESG	0.217
RISY	0.477
RSSG	0.993
RTSG	1
RPSG	≤ 0.2
RCSG	0.997
EQLF	≤ 0.2
KYRN	≤ 0.2
QKYR	≤ 0.2
DTLV	≤ 0.2

Variant	one-hybrid fitness for binding parS DNA
PHRR	≤ 0.2
DRAS	≤ 0.2
GTSE	≤ 0.2
LHRT	≤ 0.2
RCRN	0.387
RPYN	≤ 0.2
RRRN	0.788
RCYN	0.545
RRYN	0.557
RCDN	0.376
KAEG	≤ 0.2
AMIC	≤ 0.2
RPAA	≤ 0.2
RFFA	0.492
RSAA	0.554
RFAA	0.559
EFAA	≤ 0.2
RCAA	0.596
RGAA	0.32
RDAA	≤ 0.2
RWAA	0.378
QVSF	≤ 0.2
LAKQ	≤ 0.2
WWDC	≤ 0.2
RWHK	≤ 0.2
RQFQ	≤ 0.2

Variant	one-hybrid fitness for binding parS DNA
RQAD	≤ 0.2
RQAN	0.419
RQFR	≤ 0.2
RQFT	0.759
RQAT	0.884
MIFS	≤ 0.2
SNTE	≤ 0.2
YHPR	≤ 0.2
RCGL	≤ 0.2
LEEV	≤ 0.2
SVPL	≤ 0.2
GMVS	≤ 0.2
QIKS	≤ 0.2
RSWT	0.756
RMWT	0.904
RDWT	≤ 0.2
RMWH	0.231
RCWT	0.908
RMWN	0.43
RPWT	≤ 0.2
RGWT	0.388
REWT	≤ 0.2
TNVG	≤ 0.2
AFWR	≤ 0.2
TISC	≤ 0.2
RCEF	≤ 0.2

Variant	one-hybrid fitness for binding parS DNA
RCFS	1.03
RCFD	≤ 0.2
RSFP	≤ 0.2
RPFS	≤ 0.2
RSFD	≤ 0.2
RSFS	1.01
QAPG	≤ 0.2
YKDR	≤ 0.2
IDIG	≤ 0.2
RRGG	0.698
RRYR	≤ 0.2
RRGY	0.361
DRSG	≤ 0.2
RRCG	0.758
RRYK	≤ 0.2
RRYG	0.769
RRCN	0.452
RRSG	0.711
RRCR	≤ 0.2
RRGF	≤ 0.2
RRSY	0.46
QRNI	≤ 0.2
RLLW	0.241
